In all, about 39,000 compounds went through this assay and about 1,500 (3.8%) were called active. Many of the other results were omitted from the sample, so actives are more common in it than they were.
Each molecule was assayed on HSkMC (human skeletal muscle cells) (assay: cytotoxicity call (relative viability < 0.9)). Settings: 10 µM.
`CC(=O)Nc1ncc([N+](=O)[O-])s1` was tested, and the cytotoxicity call was “inactive”. `Cc1ccc(S(=O)(=O)Nc2ccc3c(c2)C(=O)N([C@@H](C)CO)C[C@@H](C)[C@@H](CN(C)Cc2ccc(C(F)(F)F)cc2)O3)cc1` was tested, and the cytotoxicity call was “inactive”. `CN(C)CCOc1c(Br)cc(/C=C/C(=O)NCCCOc2c(Br)cc(CCN(C)C)cc2Br)cc1Br` was tested, and the cytotoxicity call was “inactive”. `C[C@@H]1CCCCO[C@H](CN(C)C(=O)Nc2ccc3c(c2)OCO3)[C@@H](C)CN([C@@H](C)CO)C(=O)c2cc(NS(=O)(=O)c3cccs3)ccc2O1` was tested, and the cytotoxicity call was “inactive”. With `C[C@@H]1CN([C@@H](C)CO)C(=O)Cc2cc(NC(=O)Nc3ccc(C(F)(F)F)cc3)ccc2O[C@H]1CN(C)C(=O)Nc1ccc(F)cc1` the cytotoxicity call was “inactive”. `Cc1noc(C)c1NC(=O)N(C)C[C@@H]1OCCCC[C@H](C)Oc2ccc(NC(=O)NC3CCCCC3)cc2C(=O)N([C@@H](C)CO)C[C@H]1C` was tested, and the cytotoxicity call was “inactive”. For `O=C(NC1CCCCCCC1)c1ccccc1-c1ccccc1`, the cytotoxicity call was “inactive”. For `C[C@@H]1CN([C@@H](C)CO)S(=O)(=O)c2ccc(C#CCN(C)C)cc2O[C@@H]1CN(C)C(=O)CN(C)C`, the cytotoxicity call was “inactive”. With `O=C(C[C@@H]1CC[C@H](NS(=O)(=O)c2ccc(F)cc2)[C@H](CO)O1)NCc1ccc(Cl)c(Cl)c1` the cytotoxicity call was “inactive”. In the case of `C[C@H]1CN([C@@H](C)CO)C(=O)c2cc(NC(=O)Nc3ccc(C(F)(F)F)cc3)ccc2O[C@H]1CN(C)S(=O)(=O)c1ccc(F)cc1`, the cytotoxicity call is reported as “inactive”. `COC1=C2C[C@@H](C)C[C@H](OC)[C@H](O)[C@@H](C)/C=C(\C)[C@H](OC(N)=O)[C@@H](OC)/C=C/C=C(\C)C(=O)NC(=CC1=O)C2=O` was tested, and the cytotoxicity call was “active”. In the case of `C[C@H]1CN([C@@H](C)CO)C(=O)c2cccc(NC(=O)c3ccc(-c4nccs4)cc3)c2O[C@H]1CN(C)Cc1ccc(Oc2ccccc2)cc1`, the cytotoxicity call is reported as “inactive”. With `CC1(C)C(=O)NCCN1C(=O)c1ccco1` the cytotoxicity call was “inactive”. `O=C(CCCCCNC(=O)OCc1ccc(CO[C@H]2C[C@@H](c3csc4ccccc34)C=C(C(=O)N3CCN(Cc4ccccc4)CC3)O2)cc1)NO` was tested, and the cytotoxicity call was “inactive”. `NCC[C@H]1CC[C@@H](NC(=O)C2CC2)[C@@H](CO)O1` was tested, and the cytotoxicity call was “inactive”. `O=C(C[C@@H]1CC[C@@H](NC(=O)c2cnccn2)[C@H](CO)O1)NCc1ccccc1F` was tested, and the cytotoxicity call was “inactive”. For `C[C@H](CO)N1C[C@H](C)[C@H](CN(C)C(=O)Cc2ccccn2)Oc2cc(-c3cccc(C(=O)N(C)C)c3)ccc2S1(=O)=O`, the cytotoxicity call was “inactive”. With `C[C@H](CO)N1C[C@H](C)[C@H](CN(C)Cc2ccc(-c3ccccc3)cc2)Oc2ccc(NS(=O)(=O)c3ccc(Cl)cc3)cc2C1=O` the cytotoxicity call was “active”. In the case of `CNS(=O)(=O)c1ccc(C)cc1`, the cytotoxicity call is reported as “inactive”. In the case of `O=C(N[C@@H](c1ccc(-c2ccccc2)cc1)c1cnccn1)C1CCN(Cc2cccc(C(F)(F)F)c2)CC1`, the cytotoxicity call is reported as “inactive”. With `N#C[C@H]1NCc2cnnn2Cc2ccccc21` the cytotoxicity call was “inactive”. `Cc1noc(C)c1S(=O)(=O)Nc1ccc2c(c1)C(=O)N([C@H](C)CO)C[C@H](C)[C@H](CN(C)Cc1ccc(Cl)c(Cl)c1)OCCCC[C@@H](C)O2` was tested, and the cytotoxicity call was “inactive”. In the case of `CC1(C)CC[C@]2(C(=O)O[C@@H]3O[C@H](CO)[C@@H](O)[C@H](O)[C@H]3O)CC[C@]3(C)C(=CC[C@H]4[C@@]5(C)CC[C@@H](O[C@@H]6O[C@H](C(=O)O)[C@@H](O[C@@H]7OC[C@@H](O)[C@H](O)[C@H]7O)[C@H](O[C@@H]7OC[C@](O)(CO)[C@H]7O)[C@H]6O)C(C)(C)[C@@H]5CC[C@]43C)[C@@H]2C1`, the cytotoxicity call is reported as “inactive”. For `C[C@H]1CN([C@@H](C)CO)C(=O)c2cc(NC(=O)C3CCCCC3)ccc2O[C@@H]1CN(C)Cc1ccc(Cl)c(Cl)c1`, the cytotoxicity call was “inactive”. In the case of `COc1ccc(CCNS(=O)(=O)c2cn(C)c(=O)n(C)c2=O)cc1`, the cytotoxicity call is reported as “inactive”. For `C[C@@H]1CN([C@@H](C)CO)C(=O)c2cc(NC(=O)Cc3ccccc3)ccc2O[C@@H](C)CCCCO[C@@H]1CN(C)C(=O)c1ccccc1`, the cytotoxicity call was “inactive”. In the case of `Cc1ccc(S(=O)(=O)Nc2ccc3c(c2)CC(=O)N([C@H](C)CO)C[C@H](C)[C@@H](CN(C)Cc2ccc(C(F)(F)F)cc2)O3)cc1`, the cytotoxicity call is reported as “inactive”. `COCC(=O)Nc1ccc2c(c1)OC[C@@H](C)N(C(=O)Cc1ccccn1)C[C@@H](C)[C@H](OC)CN(C)C2=O` was tested, and the cytotoxicity call was “inactive”. `Cn1cc(N2C[C@]3(CNCCOC3)OCC2=O)cn1` was tested, and the cytotoxicity call was “inactive”. In the case of `C[C@@H]1CN([C@@H](C)CO)C(=O)c2cc(NC(=O)CCC(F)(F)F)ccc2O[C@H]1CN(C)C(=O)Nc1cccc2ccccc12`, the cytotoxicity call is reported as “inactive”. For `COc1ccc(NC(=O)Nc2ccc3c(c2)C(=O)N([C@@H](C)CO)C[C@H](C)[C@H](CN(C)Cc2ccc(Cl)c(Cl)c2)OCCCC[C@@H](C)O3)cc1`, the cytotoxicity call was “inactive”. `C[C@H](CO)N1C[C@H](C)[C@H](CN(C)Cc2ccc(-c3ccccc3)cc2)Oc2ccc(NC(=O)C3CCCCC3)cc2CC1=O` was tested, and the cytotoxicity call was “inactive”. `C[C@H](CO)N1C[C@H](C)[C@H](CN(C)Cc2ccc(Oc3ccccc3)cc2)Oc2ccc(NC(=O)Nc3ccc(F)cc3)cc2C1=O` was tested, and the cytotoxicity call was “active”. In the case of `CC(=O)NC1C(O)CC(O)(C(=O)O)OC1C(O)C(O)CO` (stereo not given), the cytotoxicity call is reported as “inactive”. `C[C@@H]1CN([C@@H](C)CO)C(=O)c2cc(NC(=O)Nc3ccc(C(F)(F)F)cc3)ccc2O[C@@H](C)CCCCO[C@H]1CN(C)C(=O)Nc1cccc2ccccc12` was tested, and the cytotoxicity call was “inactive”. `C[C@@H]1CN([C@H](C)CO)C(=O)c2cc(NC(=O)Nc3ccc(F)cc3)ccc2O[C@@H](C)CCCCO[C@H]1CN(C)Cc1ccc(Cl)c(Cl)c1` was tested, and the cytotoxicity call was “active”. For `CN(c1ncccc1CNc1nc(Nc2ccc3c(c2)CC(=O)N3)ncc1C(F)(F)F)S(C)(=O)=O`, the cytotoxicity call was “active”. For `C[C@H](CO)N1C[C@H](C)[C@@H](CN(C)Cc2ccc(Oc3ccccc3)cc2)Oc2c(NC(=O)Nc3cccc4ccccc34)cccc2C1=O`, the cytotoxicity call was “active”. `COc1ccc(C[C@H](NC(=O)[C@H](C)NC(=O)CN2CCOCC2)C(=O)N[C@@H](Cc2ccccc2)C(=O)[C@@]2(C)CO2)cc1` was tested, and the cytotoxicity call was “active”. In the case of `C[C@H](CO)N1C[C@H](C)[C@H](CN(C)Cc2ccc(C(F)(F)F)cc2)Oc2ccc(NC(=O)Nc3ccc(C(F)(F)F)cc3)cc2C1=O`, the cytotoxicity call is reported as “active”. With `CC=Cc1ccc2n(c1=O)C[C@H]1[C@H](CO)[C@@H](C(=O)NCCc3cn(C)cn3)[C@@H]2N1C(=O)C1CC1` the cytotoxicity call was “inactive”. With `C[C@H]1CCCCO[C@H](CN(C)C(=O)Nc2ccc(C(F)(F)F)cc2)[C@@H](C)CN([C@@H](C)CO)C(=O)c2cc(NS(=O)(=O)c3ccccc3)ccc2O1` the cytotoxicity call was “active”. In the case of `C[C@H]1CN([C@@H](C)CO)C(=O)c2cccc(NC(=O)Nc3ccc(C(F)(F)F)cc3)c2O[C@H]1CN(C)Cc1ccc(C(F)(F)F)cc1`, the cytotoxicity call is reported as “inactive”. `COc1ccc(NC(=O)N(C)C[C@@H]2OCCCC[C@H](C)Oc3ccc(NC(=O)Nc4c(C)noc4C)cc3C(=O)N([C@@H](C)CO)C[C@H]2C)cc1` was tested, and the cytotoxicity call was “inactive”. In the case of `C[C@@H]1CN([C@@H](C)CO)C(=O)Cc2cc(NC(=O)Nc3ccc(F)cc3)ccc2O[C@H]1CN(C)C(=O)Nc1ccc(C(F)(F)F)cc1`, the cytotoxicity call is reported as “inactive”. `C[C@H]1CN([C@@H](C)CO)C(=O)c2cccc(NC(=O)Nc3ccc(C(F)(F)F)cc3)c2O[C@@H]1CN(C)Cc1ccc(C(F)(F)F)cc1` was tested, and the cytotoxicity call was “inactive”. In the case of `C[C@@H]1CN([C@H](C)CO)C(=O)c2cc(NC(=O)Nc3ccc(F)cc3)ccc2O[C@@H](C)CCCCO[C@@H]1CN(C)Cc1ccccc1`, the cytotoxicity call is reported as “inactive”. In the case of `C[C@@H]1CN([C@@H](C)CO)C(=O)c2cc(NS(=O)(=O)c3cn(C)cn3)ccc2O[C@@H](C)CCCCO[C@H]1CN(C)C(=O)Nc1cccc2ccccc12`, the cytotoxicity call is reported as “active”. For `C[C@@H]1CN([C@H](C)CO)C(=O)c2cccc(NC(=O)Nc3ccc(F)cc3)c2O[C@H]1CN(C)CC1CCCCC1`, the cytotoxicity call was “inactive”. With `C[C@H]1CCCCO[C@@H](CN(C)S(C)(=O)=O)[C@@H](C)CN([C@@H](C)CO)C(=O)c2cc(N(C)C)ccc2O1` the cytotoxicity call was “inactive”. With `C[C@@H]1CN([C@@H](C)CO)C(=O)c2cc(NC(=O)CCN3CCOCC3)ccc2O[C@@H]1CN(C)S(C)(=O)=O` the cytotoxicity call was “inactive”. In the case of `C[C@H](CO)N1C[C@H](C)[C@H](CN(C)S(=O)(=O)c2ccc(Cl)cc2)Oc2ccc(NC(=O)CCN3CCOCC3)cc2CC1=O`, the cytotoxicity call is reported as “inactive”. In the case of `Cc1ccc(S(=O)(=O)Nc2ccc3c(c2)C(=O)N([C@@H](C)CO)C[C@@H](C)[C@H](CN(C)Cc2ccc(C(F)(F)F)cc2)O3)cc1`, the cytotoxicity call is reported as “inactive”. With `C[C@H]1CN([C@@H](C)CO)S(=O)(=O)c2ccc(C#CC3CC3)cc2O[C@H]1CN(C)Cc1ccc(F)cc1` the cytotoxicity call was “inactive”. In the case of `C[C@@H]1CN([C@H](C)CO)C(=O)c2cc(NS(=O)(=O)c3ccc(Cl)cc3)ccc2O[C@H]1CN(C)Cc1ccc(-c2ccccc2)cc1`, the cytotoxicity call is reported as “active”. In the case of `COc1ccc(NC(=O)Nc2ccc3c(c2)[C@H]2C[C@H](CC(=O)N4CCN(C)CC4)O[C@@H](CO)[C@H]2O3)cc1`, the cytotoxicity call is reported as “inactive”. `C[C@H]1CN([C@@H](C)CO)C(=O)c2cccc(NC(=O)Nc3ccc(C(F)(F)F)cc3)c2O[C@@H]1CN(C)S(=O)(=O)c1ccc(Cl)cc1` was tested, and the cytotoxicity call was “active”. With `C[C@H](CO)N1C[C@H](C)[C@@H](CN(C)Cc2ccc(-c3ccccc3)cc2)Oc2ccc(NC(=O)Nc3ccccc3)cc2C1=O` the cytotoxicity call was “inactive”. With `CC(=O)NCCCC[C@@H]1NC(=O)[C@H]2C[C@@H](C(=O)NCc3ccc(F)cc3)[C@@H](c3ccc(O)cc3)N2C1=O` the cytotoxicity call was “inactive”. `Cc1ccc(S(=O)(=O)Nc2ccc3c(c2)C(=O)N([C@@H](C)CO)C[C@H](C)[C@@H](CN(C)Cc2ccc(C(F)(F)F)cc2)OCCCC[C@@H](C)O3)cc1` was tested, and the cytotoxicity call was “active”. For `CCc1ccc(/C=C2\SC(=O)N(CCCCCCNC(=O)c3ccc(Nc4ccc([N+](=O)[O-])c5nonc45)cc3)C2=O)cc1`, the cytotoxicity call was “inactive”. `C[C@@H]1CCCCO[C@H](CN(C)S(C)(=O)=O)[C@@H](C)CN([C@@H](C)CO)C(=O)c2cc(NS(=O)(=O)c3ccc(F)cc3)ccc2O1` was tested, and the cytotoxicity call was “inactive”. For `CCS(=O)(=O)CCn1c([N+](=O)[O-])cnc1C`, the cytotoxicity call was “inactive”. `C[C@@H]1CC=CC[C@H](c2ccc3c(c2)OCO3)NC(=O)[C@@H](Cc2ccccc2)N(C)C(=O)c2ccccc2O1` was tested, and the cytotoxicity call was “inactive”. `C[C@H]1CN([C@@H](C)CO)C(=O)c2cc(C3=CCCCC3)cnc2O[C@H]1CN(C)C(=O)CN1CCOCC1` was tested, and the cytotoxicity call was “inactive”.
